# Test results from PubChem BioAssay AID2315 (National Center for Advancing Translational Sciences (NCATS), 2010).
# Hit rate of the full screen: of about 290,000 compounds, about 27,000 (9.3%) were called active. No stated cut-off is given here; in the data, active means inhibition mostly above about 28% (no sharp cut-off); inactive means mostly below about 43%. Shown is part of a subset that was picked to be rich in actives.
# Assay: A qHTS for Small Molecule Inhibitors of Shiga Toxin; further: 0% is about no effect
# Conditions: Vero cells, Shiga toxin protein synthesis inhibition reporter; at 38.7 µM, hits give high values
row,SMILES,inhibition
1,C/C(=N\NC(=O)CC(C)C)c1c(C(F)(F)F)[nH]n(-c2nc3ccccc3s2)c1=O,65.9% (active)
2,Cc1occc(=O)c1OCc1c(Cl)cccc1Cl,-6.59% (inactive)
3,CCCNC(=O)N1CCC(c2ccc3c(c2)OCO3)CC1,-2.98% (inactive)
4,CCOc1ccc(/C=N/NC(=O)C(C)Sc2ccccn2)cc1OCC (configuration not stated),-9.85% (inactive)
5,S=C(Nc1cccc(Cl)c1)Nc1ccc2c(c1)OCCO2,61.2% (active)
6,CN(C)CCCN(C(=O)COc1ccccc1)c1nc2c(Cl)cccc2s1,-6.79% (inactive)
7,COc1cc(CCC(=O)OCC(=O)Nc2cccc(S(N)(=O)=O)c2)cc(OC)c1OC,-3.91% (inactive)
8,CC(=O)c1ccc(OCC(O)CN2CCN(S(=O)(=O)c3cccc(Br)c3)CC2)cc1 (configuration not stated),-10% (inactive)
9,NC(=O)C1CCN(C(=O)COc2cccc3cccnc23)CC1,33.9% (inactive)
10,O=C(Cn1nc(C(=O)O)c2ccccc2c1=O)Nc1ccc(F)cc1,-3.59% (inactive)
11,O=C(CCN1c2ccccc2Sc2ccccc21)Nc1ccccc1,-1.29% (inactive)
12,COc1ccc(OC)c(NC(=O)Cc2cccs2)c1,9.31% (inactive)
13,CC(C)[C@@H](NC(=O)OC(C)(C)C)C(=O)NCC1CCC(C(=O)N[C@@H](Cc2ccccc2)C(=O)O)CC1 (some centres not stated),2.35% (inactive)
14,O=C(CN1CCC(NC(=O)C2CC2)CC1)Nc1ccccc1[N+](=O)[O-],-3.78% (inactive)
15,CCOc1ccc(OCCSc2nc3ccccc3n2CC(=O)O)cc1,1.74% (inactive)
16,COc1ccccc1-c1cc(C(=O)N2CCCCC2)no1,102% (active)
17,O=C(CSCC(=O)Nc1cccc([N+](=O)[O-])c1)Nc1ccccc1,7.24% (inactive)
18,COc1ccccc1-c1nnc(NC(=O)c2cccc(N3C(=O)CCC3=O)c2)o1,-10.7% (inactive)
19,COc1cc(/C=C2\C(=N)N3N=C(CC(=O)N4CCOCC4)SC3=NC2=O)cc(OC)c1OC,-7.7% (inactive)
20,CCC(NC(=O)c1cc(COc2ccc(F)c(F)c2)on1)c1ccncc1 (configuration not stated),52.5% (active)
21,COC(=O)N/N=C/c1ccc(-c2ccc(Cl)c(Cl)c2)o1,59.7% (active)
22,CC1CCN(C(=O)c2ccccc2NC(=O)Cc2ccccc2)CC1,13.5% (inactive)
23,Cc1ccnc(N2C(=O)c3ccc([N+](=O)[O-])cc3C2=O)c1,2.61% (inactive)
24,Cc1cc(-c2ccc(C)c(S(=O)(=O)Nc3ccc(S(N)(=O)=O)cc3)c2)on1,29.3% (inactive)
25,Cc1ccc(NC(=O)c2cc(-c3ccccc3O)n[nH]2)cc1C,40.6% (inactive)
26,Cc1cc(C(=O)OCC(=O)Nc2nnc(C(C)C)s2)c2ccccc2n1,-2.62% (inactive)

row,SMILES,inhibition
1,Nc1nc(SC23CC4CC(CC(C4)C2)C3)ns1,1.53% (inactive)
2,COc1ccccc1-c1nnc(SCC(=O)Nc2cc(C)on2)o1,18.4% (inactive)
3,COC1=C(N2CCOCC2)C(=O)c2ccccc2C1=O,-6.31% (inactive)
4,O=C(CN1C(=O)COc2ccccc21)Nc1ccc(F)cc1,74.4% (active)
5,COCCOC1CCN(C(=O)c2ccc(OC)c(OC3CCN(C(C)C)CC3)c2)CC1,3.86% (inactive)
6,O=Cc1c(NCCc2cccc(F)c2)c2ccccc2[nH]c1=O,-25% (inactive)
7,COc1ccc(/C=C/C(=O)c2cc(Br)ccc(=O)c2O)cc1,7.73% (inactive)
8,Cc1ccc2nc(SCc3cn4c(C)cc(C)nc4n3)[nH]c2c1,-3.11% (inactive)
9,COC(=O)c1ccccc1NC(=O)C1(S(=O)(=O)c2ccc(Cl)cc2)CC1,-19.5% (inactive)
10,O=C(CN1C2=NCCN2c2ccccc21)c1cccs1,-3.32% (inactive)
11,Cc1ccc(-n2c(C)cc(/C=N\NC(=O)CC(=O)NC(C)C)c2C)cc1,21.4% (inactive)
12,O=C(NC1CCCCC1)c1cc(C2CC2)on1,108% (active)
13,CSc1ccccc1OCc1cc(C(=O)N(C)CCc2c(C)n[nH]c2C)no1,-3.19% (inactive)
14,Cc1cc(C(=O)N/N=C/c2ccc(O)c([N+](=O)[O-])c2)c(C)n1-c1ccc(F)cc1,0% (active)
15,O=C(Nc1nnc(-c2ccc(Cl)cc2)o1)c1ccccc1Br,16.2% (inactive)
16,CCn1c(CC(=O)Nc2ccccc2)nnc1SCC(=O)N1CCOCC1,-10.2% (inactive)
17,Cc1ccc(-n2c(C)cc(C(=O)CSc3nnc4ccccn34)c2C)cc1,48.6% (active)
18,O=C(c1c(F)cccc1F)N1CCN(c2ncc(Br)cn2)CC1,-6.62% (inactive)
19,CC(=O)NCCC(=O)Nc1cc(S(=O)(=O)N2CCCCC2)ccc1Oc1cccc(C)c1,-10.6% (inactive)
20,CC(=O)c1sc(NC(=O)c2cccc3ccccc23)nc1C,31.4% (inactive)
21,COc1ccc(C/C(C)=N/NC(=O)c2ccncc2)cc1,13.5% (inactive)
22,CCCN1CCC(=O)N(C(CSc2ccc(C)cc2)Cc2ccccc2)CC1 (configuration not stated),-8.43% (inactive)
23,COc1cccc(/C(C)=N/Nc2ncc(Cl)cc2Cl)c1,38.2% (active)
24,O=C(COC(=O)c1cccs1)Nc1ccccc1Cl,36.9% (active)
25,O=C(Nc1ccc2nc3n(c(=O)c2c1)CCCCC3)c1ccccc1Cl,40.7% (inactive)
26,CCc1cc(=O)oc2c(C)c(OCC(=O)N3CC[C@@]4(O)CCCC[C@H]4C3)ccc12,-4.55% (inactive)
